Data on twelve compounds can be found in PubChem BioAssay (NCATS).

Values joined by “and” are separate entries in the source; they are usually repeats but may differ in a detail not shown here. Equal values may be shown once. Inconclusive results are not listed. A call without a number means that no potency is given here. Active and inactive are the calls of the source. The call rests on the fitted dose curve; in most records, active means well fitted cell-killing curve with a large enough effect; inconclusive means small, poorly fitted or top-dose-only effect; inactive means flat fitted curve, though single readings scatter.
Potency means the concentration at half of the fitted maximal effect.

The experiment in a line: Cell Viability - LYMP2-018 (AID 985).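 Further: compound exposure lasted 24 hr at 37 °C; nearly all actives have a fitted effect of over 50% in size.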 Particulars: LYMP2-018 lymphoblastoid cells, viability (qHTS); series mostly up to 92.2 µM. The source says:
NIH Chemical Genomics Center [NCGC]
NIH Molecular Libraries Screening Centers Network [MLSCN]
National Institutes of Environmental Health Sciences [NIEHS]
National Toxicology Program [NTP]
We have developed a 1536-well cell-based assay for quantitative high throughput screening (qHTS) against a number of cell lines to determine in vitro cytotoxicity of small molecules. This particular assay uses a human lymphoblastoid cell line (LYMP2-018) purchased from Coriell Institute for Medical Research.
NCGC Assay Protocol Summary:
The CellTiter-Glo luminescent cell viability assay (Promega) is a homogeneous method to measure the number of viable cells in culture. The end point readout of this assay is based on quantitation of intracellular ATP, an indicator of metabolic activity, using the luciferase reaction. Luciferase catalyzes the oxidation of beetle Luciferin to oxyluciferin and light in the presence of ATP. The luminescent signal is proportional to amount of ATP present.
Using the CellTiter-Glo luminescent cell viability assay, the amount of cellular ATP was measured in the lymphoblastoid cell line with complete culture medium following compound treatment for 24 hours. The assay was performed in opaque white Kalypsys 1536-well plates. In the screen, tetraoctylammonium bromide was used as positive control. Library compounds were measured for their ability to cause acute toxicity in the cell line, as reflected by a decrease in intracellular ATP levels, in a concentration-dependent manner. […] AC50 values were determined from concentration-response data modeled with the standard Hill equation.
qHTS protocol for CellTiter Glo lymphoblastoid cellular assay
[Step] [Parameter] [Value] [Description]
1. Reagent; 5 uL; 2500 lymphoblastoid cells/well
2. Time; 5 hr; 37 C incubation
4. Controls; 23 nL; Tetraoctylammonium bromide 6.4pM to 92 uM
5. Time; 24 hr; 37 C incubation
6. Reagent; 5 uL; CellTiter Glo reagent
7. Time; 30 min; Room Temperature
8. Detection; Luminescence; Viewlux plate reader
Keywords: cell viability, cytotoxicity, lymphoblastoid cell line, luminescence, NTPHTS, NTPHTS_NCGC, NIEHS, DSSTox, MLSMR, MLSCN, NIH Roadmap, qHTS, NCGC
In general terms: In qHTS, concentration-response curves come from the screen itself.
Turning to `CCCC(C)(COC(N)=O)COC(=O)NC(C)C` (configuration not stated), the Potency result is “inactive”. In the case of `Oc1cccc2cccnc12`, the Potency is 12.6 µM (active) and 10 µM (active).

Take `Oc1ccccc1-c1ccccc1`: the Potency result was “inactive”.

Turning to `OCCOc1ccccc1`, the Potency entry was “inactive”. Turning to `Clc1ccc(COC(Cn2ccnc2)c2ccc(Cl)cc2Cl)cc1` (configuration not stated), the Potency was 50.1 µM (active). With `CNCC(O)c1ccc(O)cc1` (configuration not stated), the Potency result was “inactive”.

As for `CC(=O)Oc1ccccc1C(=O)Nc1ncc([N+](=O)[O-])s1`, the Potency is 39.8 µM (active).

As for `CCOP(=S)(OCC)Oc1cc(C)nc(C(C)C)n1`, the Potency result is “inactive”. The value for `c1ccc2c(c1)Nc1ccccc1S2` was “inactive”; that for `NCC(O)c1ccc(O)cc1` (configuration not stated) was “inactive”. With `Oc1ccc(Cl)cc1Cc1ccccc1` the entry was “inactive”.

Regarding `N[C@@H](Cc1ccc(N(CCCl)CCCl)cc1)C(=O)O`, the Potency was 25.1 µM (active).
